Screening results: PubChem, several laboratories
rCAG binder – r(CAG) repeat RNA binding | TO-PRO-1 dye displacement fluorescence | 1.3% of 370,000 active | inhibition, % at 3 µM;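 active = inhibition above the plate cutoff, the mean of all test compounds on that plate plus 3 SD, cut at about 35% in these data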;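 note: higher means more dye released from RNA so lower well fluorescence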
LANA-H2B inh – blocks KSHV LANA binding to histone H2A/H2B; Q9QR71; cell-free LANA-H2A/H2B peptide, fluorescence polarization; inhibition, % (concentration not given with the values); 0.6% of 320,000 active; in the data active = inhibition mostly above about 10%, no sharp cut-off; inactive = mostly below about 6.7%
ABHD5 PLIN5 PPI – blocks binding of human ABHD5 to perilipin-5; 0.78% of 360,000 active; AID 602281; Split G. princeps luciferase complementation, luminescence, 4 h; Q00G26+Q8WTS1; inhibition, % at 4 µM;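 active = inhibition above the mean inhibition across every tested compound plus 3 SD, cut at about 22% in these data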
Target sequence (Q00G26 whole entry, looked up): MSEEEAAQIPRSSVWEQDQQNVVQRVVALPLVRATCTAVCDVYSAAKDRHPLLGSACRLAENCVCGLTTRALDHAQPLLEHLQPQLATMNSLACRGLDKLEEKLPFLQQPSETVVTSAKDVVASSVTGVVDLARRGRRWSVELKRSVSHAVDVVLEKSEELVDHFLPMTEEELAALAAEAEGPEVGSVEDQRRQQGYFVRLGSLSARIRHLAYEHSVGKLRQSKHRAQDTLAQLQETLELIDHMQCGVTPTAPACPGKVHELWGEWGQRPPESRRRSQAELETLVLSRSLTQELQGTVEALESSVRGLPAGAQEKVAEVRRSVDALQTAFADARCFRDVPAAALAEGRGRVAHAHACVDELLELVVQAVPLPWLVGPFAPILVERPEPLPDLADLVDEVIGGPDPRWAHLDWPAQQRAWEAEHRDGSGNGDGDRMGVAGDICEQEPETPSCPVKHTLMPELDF
Target sequence (Q8WTS1 whole entry, looked up): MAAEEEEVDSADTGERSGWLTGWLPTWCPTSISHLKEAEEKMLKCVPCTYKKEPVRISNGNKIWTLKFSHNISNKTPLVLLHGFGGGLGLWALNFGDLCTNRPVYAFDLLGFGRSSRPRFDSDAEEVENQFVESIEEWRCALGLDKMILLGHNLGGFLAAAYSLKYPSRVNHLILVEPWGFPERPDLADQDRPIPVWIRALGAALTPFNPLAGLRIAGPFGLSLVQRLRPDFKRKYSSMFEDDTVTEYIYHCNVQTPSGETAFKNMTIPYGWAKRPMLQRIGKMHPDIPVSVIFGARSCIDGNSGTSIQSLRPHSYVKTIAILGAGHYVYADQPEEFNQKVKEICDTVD
ALR H2O2 inh – human ALR oxidase inhibition via reduced H2O2; inhibition, % (test concentration not listed); 3.8% of 290,000 active; purified ALR, DTT oxidation, H2O2 HRP-luminol luminescence; P55789;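 active = mean replicate inhibition above about 79%, with every replicate also reaching it, limit read from the data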
Rtt109 HAT inh – C. albicans Rtt109 histone acetyltransferase inhibition; purified Rtt109/Vps75, ThioGlo CoA-SH fluorescence, 4 h; inhibition, % at 34.9 µM; 0.16% of 330,000 active;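 active = inhibition of at least 50% in every replicate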
PRMT1 FP inh – blocks human protein arginine methyltransferase 1; recombinant PRMT1, activity-based probe fluorescence polarization; inhibition, % at 2.79 µM; 1.3% of 370,000 active; AID 652257;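 active = inhibition above about 21% made by adding two undisclosed values, limit read from the data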
Large screens that a line does not name were inactive. Hits are enriched below; roughly 5.9% of the tested compounds scored in any of these assays.

CCOC(=O)C(=NCCCN(C)C)NNc1ccc(Br)cc1	ALR H2O2 inh 99.0 (no result: Rtt109 HAT inh)
COc1cc(/C=C(\C#N)c2nc3ccccc3[nH]2)cc(OC)c1O	ALR H2O2 inh 99.3
Cn1cccc1CC(=O)NNC(=S)NC(=O)c1ccc(F)cc1	ALR H2O2 inh 95
Cc1ccc(C2(c3ccccc3)NC(=O)N(CC(=O)NC3(C#N)CCCC3)C2=O)cc1C (centres undefined)	LANA-H2B inh active
S=c1[nH]nc(-c2ccco2)n1/N=C/C=C/c1ccccc1	ALR H2O2 inh 98
Cc1cccc(C)c1NC(=O)C1(C)CSCC(=O)N1CCCn1ccnc1 (centres undefined)	none (no result: LANA-H2B inh, ALR H2O2 inh, Rtt109 HAT inh)
c1ccc(CCc2ccncc2)cc1	none
NS(=O)(=O)c1ccc(NC(=O)CSc2ncnc3ccccc23)cc1	none (no result: Rtt109 HAT inh)
CCOC(=O)COn1c(=O)c(=O)n(O)c2ccccc21	ALR H2O2 inh 99.6
O=C(CSc1nc(Cc2ccccc2)nc2ccccc12)Nc1ccc2c(c1)OCCO2	none
Cc1ccc(NC(=O)C2CCCN2C(=O)OCc2ccccc2)c(O)c1 (centres undefined)	ALR H2O2 inh 86
OCCN1CCN(C2Cc3cc(Cl)ccc3Sc3ccc(Cl)cc32)CC1 (centres undefined) (tested in a mixture with another compound)	ABHD5 PLIN5 PPI 23, Rtt109 HAT inh inconclusive (no result: rCAG binder, PRMT1 FP inh)
S=C(Nc1ccc(Cl)cc1)Nc1ccc2cn[nH]c2c1	none
CCN(CC)CCn1c(=S)[nH]c2ccc(Cl)cc2c1=O	ALR H2O2 inh 89
Cc1ccc(C(=O)NNC(=O)C2CC2)cc1Br	ALR H2O2 inh 88
C[C@H](O)[C@@H]1CN2CCc3c([nH]c4c(-c5ccc6c(c5)OCO6)cccc34)[C@@H]2C[C@@H]1N(C)C(=O)c1ccco1	none (no result: LANA-H2B inh, ABHD5 PLIN5 PPI, ALR H2O2 inh, Rtt109 HAT inh)
O=C(CN1CCN(c2ccccc2)CC1)Nc1ccncc1	ALR H2O2 inh 99
COc1cc2c(=O)n(CCCN3CCOCC3)c(=S)[nH]c2c(OC)c1OC	ALR H2O2 inh 94.8
CS(=O)(=O)Nc1ccc(Br)cc1C(=O)c1ccccc1	none (no result: ALR H2O2 inh)
Cc1ccc(C2C(C(=O)c3cc4ccccc4o3)=C(O)C(=O)N2c2cc(C)on2)cc1 (centres undefined)	ALR H2O2 inh 98
COCCn1c(SCC(=O)c2ccccc2)nc2c(c1=O)SC(C)C2 (centres undefined)	ALR H2O2 inh 98.8
C[C@]12CC[C@@H]3c4ccc(O)cc4C(=O)C[C@H]3[C@@H]1CC[C@@H]2O	LANA-H2B inh 3.5
Cc1ccc(OCCn2c(CCNC(=O)c3ccc(F)cc3F)nc3ccccc32)cc1	none (no result: rCAG binder, LANA-H2B inh, ABHD5 PLIN5 PPI, ALR H2O2 inh, Rtt109 HAT inh)
COc1cccc(NC(=O)CSc2nc(=O)n(CCN(C)C)c3c2CCCC3)c1	ALR H2O2 inh 97.3
C[C@H]1COc2c3ccccc3nn21	none (no result: LANA-H2B inh, ABHD5 PLIN5 PPI, ALR H2O2 inh, Rtt109 HAT inh)
O=C(NCC(c1cccnc1)N1CCN(c2ccccc2)CC1)c1ccc2c(c1)OCO2 (centres undefined)	ALR H2O2 inh 99
C/C(=N/NC(=O)CSc1nnc(SCc2ccc(C)cc2)s1)c1cccc(O)c1	none (no result: LANA-H2B inh, ABHD5 PLIN5 PPI, ALR H2O2 inh, Rtt109 HAT inh)
Cc1ccc(-n2c(N)cc(=O)nc2SCC(=O)N2CCN(c3ccccc3)CC2)cc1	ALR H2O2 inh 97.5
O=C1NC(=S)SC1=Cc1ccccc1Cl	none (no result: LANA-H2B inh, ALR H2O2 inh)
N/C(=N\OC(=O)/C=C/c1ccccc1)c1ccccc1	none
O=C(c1ccc(Cl)cc1)N1CCN(c2ccccn2)CC1	none (no result: rCAG binder, LANA-H2B inh, ABHD5 PLIN5 PPI, ALR H2O2 inh, Rtt109 HAT inh)
Cc1ccccc1S(=O)(=O)N1CCC(c2nc3ccccc3o2)CC1	none (no result: LANA-H2B inh, ABHD5 PLIN5 PPI, ALR H2O2 inh, Rtt109 HAT inh)
O=C(O)c1ccc2c(c1)[C@@H]1C=CC[C@@H]1[C@H](c1ccccn1)N2	rCAG binder 82, PRMT1 FP inh 70 (no result: ALR H2O2 inh)
CCN(CC(=O)NCc1ccc(F)cc1)C(=O)/C=C/c1ccco1	ALR H2O2 inh 87.5
COCCNC[C@@]12CO[C@H](c3ccc(Cl)cc3)N1[C@@H](c1ccc(Cl)cc1)SC2	none (no result: rCAG binder, LANA-H2B inh, ABHD5 PLIN5 PPI, ALR H2O2 inh, Rtt109 HAT inh)
CC1(C(=O)O)CCC(C(=O)Nc2ccccc2O)C1(C)C (centres undefined)	ALR H2O2 inh 86.3 (no result: Rtt109 HAT inh)
O=S(=O)(Nc1ccc(Nc2ccccc2)cc1)c1ccc(F)cc1	ALR H2O2 inh 98
O=C(NC(=S)Nc1cccc(F)c1)c1cccc([N+](=O)[O-])c1	none (no result: Rtt109 HAT inh)
COc1ccc(S(=O)(=O)Nc2c(O)ccc3ccccc23)cc1OC	none
CNc1cncc(-c2cccc(O)c2)n1	none (no result: LANA-H2B inh, ALR H2O2 inh, Rtt109 HAT inh)
COc1cccc(-c2cc(N)nn2C(=O)Nc2ccc(Cl)cc2)c1	ALR H2O2 inh 100
